# High-throughput results (PubChem BioAssay)
# A549 viability = A549 cytotoxicity, counter-screen for Nrf2 inhibitors. A549 ARE-Fluc cells, CellTiter-Fluor viability, 18-24 h. Potency, µM (doses to about 46 µM), without a hit: top-dose activity change, negative = cytotoxicity, hits mostly inhibitors. 390,000 tested, 0.16% active; also: % is scaled to controls: 0 for no effect and ±100 for the full control effect
#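 Cytotoxicity counterscreen: CellTiter-Fluor fluorescence was measured in A549 ARE_Fluc cells after 18-24 h of compound exposure in a concentration series. The subsequent BugLite luminescent read reports ARE-luciferase activity.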
# HepG2 viability = kills HepG2 cells in TGF-b inhibitor counter-screen | HepG2 CAGA-GFP viability, ATP luminescence, 18 h | 410,000 tested, 0.76% active | Potency, µM (doses to about 46.1 µM), for the others: at the top dose activity change, negative = cytotoxicity, actives largely listed as cytotoxic | AID 588856
#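 HepG2 CAGA-GFP cells (1000/well, DMEM with 1% FBS) received compound, then TGF-beta at 500 pg/mL final, and were incubated 18 hours at 37 degrees C. Viability was read by CellTiter-Glo luminescence. Media-only wells were set as complete cell-killing and DMSO as no toxicity.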
# ATXN2 expr inh = ATXN2 expression inhibition. HEK-293 ATXN2-luciferase reporter, luminescence, 24 h. 360,000 tested, 0.72% active. Potency, µM (highest dose often 57 µM), for inactives: at the highest dose activity change, negative = inhibition, most hits filed as inhibitors; also: % is scaled to controls: 0 for no effect and ±100 for the full control effect; nearly all actives have a fitted effect of over 55% in size
#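 ATXN2-luciferase reporter cells (luciferase flanked by upstream and downstream ATXN2 gene portions) were treated 24 h at 37 °C with compounds at up to 57 uM. SteadyGlo luminescence gave expression; GF-AFC fluorescence gave viability.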
# ATXN viability = reduces viability in counter-screen for ATXN expression inhibitors; S2 cells (HEK-293 line with an ATXN2-luciferase reporter) viability, CellTiter-Fluor protease fluorescence, 24 h; Potency, µM (doses to about 56.7 µM), usual class: cytotoxic; 400,000 tested, 0.49% active; AID 651635; also: nearly all actives have a fitted effect of over 40% in size
# Nrf2 inh = Nrf2 pathway inhibition; Potency, µM (highest dose often 46 µM), inactives show at the top dose activity change, negative = inhibition, actives largely listed as inhibitors; A549 ARE-Fluc reporter, luciferase luminescence, 18-24 h; AID 504444; 360,000 tested, 2.1% active; also: % is scaled to controls: 0 for no effect and ±100 for the full control effect; nearly all actives have a fitted effect of over 60% in size
#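 Quantitative HTS in A549 cells stably bearing an antioxidant response element-firefly luciferase construct. Inhibition of Nrf2-driven transcription was scored by luminescence after 18-24 h of compound exposure at 37 °C.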
# TGFb inhibitor = inhibitors of TGF-b signaling | HepG2 CAGA-GFP TGF-b/SMAD3 reporter, GFP fluorescence, 18 h; TGF-beta stimulated, 500 pg/mL final | Potency, µM (titrated, usually from 46.1 µM), for the others: at the top dose activity, negative = inhibition, usual class: inhibitors | 410,000 tested, 1.2% active | AID 588855; also: % is scaled to controls: 0 for no effect and ±100 for the full control effect; nearly all actives have a fitted effect of over 65% in size
#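 HEPG2 CAGA-GFP cells (1000/well, DMEM with 1% FBS) were pre-incubated 2 h at 37 degrees C, given compound by pin tool, then stimulated with TGF-beta at 500 pg/mL final for 18 h before per-cell GFP fluorescence imaging.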
# Numbers without * were called inactive; i = inactive; ? = inconclusive; nt = no result shown; ! = not active in a repeat. Compounds with a hit are over-represented: about 3.8% of the library has one in this group of screens. Calls follow the shape of the dose curve; as a rule, active = well fitted curve in the direction sought with a large enough effect; inconclusive = small, poorly fitted or top-dose-only effect, or another doubt; inactive = no such curve, though single readings can be large; an effect the other way counts as inactive or inconclusive. Potency is read from the fitted curve at half-maximal effect.
SMILES,A549 viability,HepG2 viability,ATXN2 expr inh,ATXN viability,Nrf2 inh,TGFb inhibitor
Cc1cc(C)cc(NC(=O)CCCn2c(=O)c3cccn3c3ccccc32)c1,-20%,-52%,nt,nt,-12%,11µM*
Cc1ccn2c(Nc3ccc4c(c3)OCCO4)c(-c3ccc(C)o3)nc2c1,-6%,-16%,13%,?,2%,-7%
O=S1(=O)[C@H]2C[C@@H]3C=C[C@]2(CN1Cc1ccc(C(F)(F)F)cc1)O3,0%,-15%,0%,i,10%,-2%
COc1ccc(NC(=O)c2ccc(-c3ccc(-c4noc(C)n4)cc3C)cc2)cc1N1CCN(C)CC1,-27%,11µM*!,?,nt,?,18µM*
COc1ccc(NC(=O)COc2ccc(-c3nn(C)c(=O)c4ccccc34)cc2)cc1,0%,-22%,-31%,i,-22%,-21%
CCN(c1ccccc1)S(=O)(=O)c1cccc(C(=O)OCC(=O)c2c(N)n(C)c(=O)n(C)c2=O)c1,-5%,-10%,nt,i,?,?
COc1ccc(Cc2[nH]n3c(=O)cc(C(C)C)nc3c2-c2ccccc2)cc1,?,11µM*,22µM*,?,12µM*,?
Cc1cccc(NC(=S)NCCC(c2ccccc2)c2ccccc2)c1,10%,-22%,-1%,i,-20%,11µM*
N#Cc1ncc(Cl)c2ccccc12,11%,16µM*,nt,i,4%,-16%
CCOCc1cc(CN2CCN(c3ccccc3OC)CC2)c(O)c2ncccc12,1%,1.6µM*,nt,nt,?,nt
O=C1NC[C@H](Cc2ccccc2)N(C[C@@H]2CCCN2C[C@H](Cc2ccccc2)N2C[C@H](Cc3ccccc3)N(CCc3ccccc3)C(=O)C2=O)C1=O,nt,-4%,?,?,nt,?
Cc1nnc(N/N=C/c2cc([N+](=O)[O-])c(N3CCC(C)CC3)cc2N2CCC(C)CC2)n1N,?,-96%,-27%,i,18µM*,-13%
CC(=O)Nc1ccc(NS(=O)(=O)c2ccc3c(c2)CC(C)N3C(=O)C2CCC2)cc1 (stereo not drawn),-2%,3%,-10%,?,19%,0%
COc1cccc(N2CCN(C(=O)C3CCCN(S(=O)(=O)c4ccc(Br)s4)C3)CC2)c1 (stereo not drawn),-5%,-22%,-21%,?,16µM*,?
CCOc1ccc(S(=O)(=O)n2ccc(C)n2)c2ccccc12,?,-5%,6%,i,23µM*,-24%
CC1CCN(C(=O)C(C)c2ccc([N+](=O)[O-])cc2)CC1 (stereo not drawn),0%,-34%,-20%,i,0%,?
O=C(CSc1cn(CCNC(=O)c2cccc(C(F)(F)F)c2)c2ccccc12)Nc1ccc2c(c1)OCCO2,?,-31%,0%,nt,16µM*,?
O=c1cc(N2CCOCC2)[nH]c(=O)n1C1CCCCC1,5%,0%,0%,i,15%,1%
O=C(CSc1ccc2c(c1)OCCO2)Nc1ccc(Br)cc1,-5%,-4%,-19%,i,23µM*,?
CC[C@]12c3[nH]c4ccc(OC)cc4c3CCN1C(=O)C(CC(=O)NCc1cccc(C(F)(F)F)c1)C[C@@H]2C(=O)N1CCN(C(=O)c2ccco2)CC1 (stereo partly drawn),-6%,-5%,7%,i,6%,?
COc1cccc(C(c2sc3nc(-c4ccco4)nn3c2O)N2CCC(C)CC2)c1 (stereo not drawn),-1%,-26%,2%,?,nt,-9%
O=c1[nH]c(CSc2nc3ccccc3[nH]2)nc2c1cnn2-c1ccccc1,-24%,-41%,?,?,15µM*,-2%
COc1cc2nccc(Oc3ccc(NC(=O)C4(C(=O)Nc5ccc(F)cc5)CC4)cc3)c2cc1OC,nt,nt,19µM*,nt,nt,nt
C[n+]1c2n(c3ccccc31)N=C(c1ccc(-c3ccccc3)cc1)CS2,?,-5%,nt,?,10µM*,?
COc1ccccc1N1C(=O)N(C(C)=O)C2C1Nc1ccccc1N2C (stereo not drawn),12µM*,-88%,25µM*,i,?,?
SMILES,A549 viability,HepG2 viability,ATXN2 expr inh,ATXN viability,Nrf2 inh,TGFb inhibitor
CCCN(CC(=O)Nc1ccccc1C)C(=O)CCl,?,-79%,?,?,?,5.6µM*
CCOc1ccc(-n2c(SCC(=O)N3CCc4ccccc43)nc3c([nH]c4ccccc43)c2=O)cc1,9%,-18%,3%,i,nt,7%
COc1ccc(C(CCNCc2ccc(N(C)C)cc2)c2ccccc2OC)cc1 (stereo not drawn),-22%,-48%,?,i,-21%,?
CC(=O)c1ccc(NC(=O)COC(=O)c2nc(Cl)ccc2Cl)cc1,5%,1%,3%,i,1%,25%
CCN1CCN(Cc2ccc(NC(=O)c3cc(NC(=O)C(=O)c4c[nH]c5ccccc45)cc(OC)c3)cc2C(F)(F)F)CC1,-20%,11µM*!,14µM*!,16µM*,-29%,?
Cc1ccc(C)c(NC(=O)COc2coc(CN3CCc4ccccc4C3)cc2=O)c1,-5%,-3%,?,i,10µM*,-8%
CC(C)c1ccc(-c2cc(C(=O)N3CCOCC3)c3cc(Br)ccc3n2)cc1,6%,1%,15%,i,?,5%
O=C(c1ccc(CSc2nc3ccncc3n2Cc2ccccc2F)cc1)N1CCCCCC1,-1%,-13%,-14%,i,-29%,?
CCn1cc(C(=O)NCc2cccc(F)c2)c(=O)c2cc(F)c(N3CCN(C(=O)c4ccco4)CC3)cc21,?,1%,35µM*,?,?,1%
CCOC(=O)Cc1ccc(NC(=O)NCc2ccc3c(c2)CCN3C(=O)CC)cc1,3%,-5%,-7%,i,nt,2%
COC(=O)[C@]1(C)N[C@H](CN(C)C(C)=O)[C@@H]2C(=O)N(Cc3ccccc3)C(=O)[C@@H]21,0%,5%,6%,i,9%,4%
COc1ccccc1NC(=O)c1ccc2nc(C)c(C)nc2c1,6%,-3%,11%,i,-18%,-10%
C[C@@H]1C[C@H]2[C@@H]3CCC4=CC(=O)C=C[C@]4(C)[C@@]3(F)[C@@H](O)C[C@]2(C)[C@@]1(O)C(=O)COC(=O)c1ccncc1,nt,nt,-2%,i,nt,nt
CCCC(C(=O)NCCC(C)C)N(Cc1ccc(OC)cc1)C(=O)c1snc(C(N)=O)c1N (stereo not drawn),-3%,-18%,15%,24µM*,-16%,0%
O=C(CNC(=O)C1COc2ccccc2O1)Nc1ccc(F)c(F)c1 (stereo not drawn),5%,-20%,-1%,i,0%,-15%
CC(C)C(=O)NNS(=O)(=O)c1ccccc1[N+](=O)[O-],1%,16µM*,-2%,i,-10%,-3%
COc1ccc(C(CNC(=O)C(C)c2ccc3cc(OC)ccc3c2)N(C)C)cc1 (stereo not drawn),0%,-17%,-5%,i,4%,-23%
